The values that follow come from PubChem BioAssay AID540333 (Southern Research Specialized Biocontainment Screening …, 2011).

Screen size: about 10,000 compounds; about 320 (3.2%) were called active. The sample holds actives, similar compounds and a random draw of the others, so the mix is not that of the screen. Cut-off read from the data, not from the text of the source: active = CPE inhibition mostly above about 9.1% (no sharp cut-off); inactive = mostly below about 7.2%.

A short description of this experiment: Dengue virus cytopathic effect inhibitors, cell-based, CPE readout, HTS (AID 540333). The following applies: Dengue virus CPE inhibition in host cells, at 20 µM; hits give high values. A general note: Cytopathic effects are the visible damage that an infection or toxin causes in cultured cells.
In the case of `COc1cc(OC)c(C(=O)OC(C)C(=O)Nc2cccc(C(F)(F)F)c2)cc1OC` (stereo unspecified), the CPE inhibition result was “inactive”.

`CCC(=O)N/N=C(\C)CC(=O)Nc1ccccc1-c1ccccc1`: the CPE inhibition result is “inactive”.

For the compound `O=C(/C=C\Nc1ccc(Br)cc1)c1cccnc1`, the CPE inhibition is 0.09% (inactive).

For `CCCCC[C@H]1CN(CCCC)C(=O)[C@@H]1CC(=O)NCc1ccccc1`, the CPE inhibition was 3.67% (inactive).

With `O=C(OCC(=O)N1CCCCC1)c1cc(NS(=O)(=O)c2ccc(Cl)c([N+](=O)[O-])c2)ccc1O`, the CPE inhibition was 0.48% (inactive).

Take `CC(=O)Nc1ccc(OCC(=O)NCCc2ccc(Cl)cc2)cc1`: the CPE inhibition result was “inactive”.

Regarding `CCOC(=O)c1c(C(F)(F)F)cc(-c2ccc(F)cc2)nc1C`, the CPE inhibition entry was “inactive”.

Take `Cc1ccc(C(O)(C(=O)NNc2ccc3ccccc3n2)c2ccc(C)cc2)cc1`: the CPE inhibition result is “inactive”.

As to `Cc1cc(=O)[nH]c(N/N=C/c2ccc(Br)s2)n1`, the CPE inhibition entry is “inactive”.

`CN(CC(=O)Nc1ccc(Cl)c(Cl)c1)C(=O)/C=C/c1ccc(F)cc1`: the CPE inhibition was 0.95% (inactive).

`CCc1nnc(N2C(=O)c3ccc(Oc4ccc([N+](=O)[O-])cc4)cc3C2=O)s1`: the CPE inhibition was 0.2% (inactive).

In the case of `CC(=O)Nc1sc(C)c(C)c1C(=O)OCC(=O)N(CC(C)C)C1CCS(=O)(=O)C1` (stereo unspecified), the CPE inhibition was 1.31% (inactive).

Regarding `O=C1CC(c2ccc(Cl)cc2)SC(N(c2ccccc2)c2ccccc2)=N1` (stereo unspecified), the CPE inhibition is 23.9% (active).

For `Cc1ccc(-c2nc(N)sc2CC(=O)OCC(=O)NC2CCCC(C)C2C)cc1` (stereo unspecified), the CPE inhibition is 0.74% (inactive).

`Cc1ccc(Nc2nnc(SC(C)C(=O)Nc3c(C)n(C)n(-c4ccccc4)c3=O)s2)cc1` (stereo unspecified): the CPE inhibition result is “inactive”.

Take `CC(C)CC1Nc2ncnc(N3CCN(c4ccccn4)CC3)c2N(Cc2ccc(Cl)cc2)C1=O` (stereo unspecified): the CPE inhibition was 9.66% (active).

Consider `CC/C(=N\N=C1\SC(C)C(=O)N1Cc1ccco1)c1ccccc1` (stereo unspecified), for which the CPE inhibition was 22.7% (active).

Take `CSc1ccc(/C=C(\C#N)C(=O)NC2CCCCC2C)cc1` (stereo unspecified): the CPE inhibition is 18.5% (active).

For `Cc1ccc(OCC(=O)Nc2cccc(S(=O)(=O)N3CCCCC3)c2)c([N+](=O)[O-])n1`, the CPE inhibition is 0.73% (inactive).

Take `CCOC(=O)c1ccc(-c2ccc(C3Nc4ccccc4C(=O)N3O)o2)cc1` (stereo unspecified): the CPE inhibition was 0.8% (inactive).

As for `Cc1nn(-c2ccccc2)c(Cl)c1/C=C(\C#N)C(=O)NC(C)C`, the CPE inhibition is 20% (active).

Consider `Cc1ccc2c(c1)/C(=N/N1C(=O)c3ccccc3C1=O)C(=O)N2`, for which the CPE inhibition entry is “inactive”.

As to `COc1ccc(C(=O)NC(=S)N(CCC(C)C)c2c(N)n(Cc3ccccc3)c(=O)[nH]c2=O)cc1`, the CPE inhibition is 0.675% (inactive).

For `CC1=CN2C(=N)/C(=C/c3ccc(Sc4ccc(C)cc4)o3)C(=O)N=C2S1`, the CPE inhibition was 9.52% (inactive).

With `Cc1ccccc1N=Cc1cc2c(cc1O)OC(N)=C(C#N)C2c1ccccc1` (stereo unspecified), the CPE inhibition was 0.055% (inactive).

In the case of `O=C1S/C(=C\c2ccccc2)C(=O)N1CC(O)Cn1c2ccccc2c2ccccc21` (stereo unspecified), the CPE inhibition entry was “inactive”.

`CN(CC(=O)Nc1ccc(S(=O)(=O)N2CCCC2)cc1)Cc1cccc(Cl)c1Cl`: the CPE inhibition is 9% (active).

Take `O=c1c2ccccc2cnn1Cc1n[nH]c(=S)n1-c1ccccc1`: the CPE inhibition was 0.01% (inactive).

Consider `CCCCNC(=O)c1onc(CSc2ccc(F)c(F)c2)c1C(=O)NCCCC`, for which the CPE inhibition was 11.5% (active).

Consider `O=C(COc1ccc2c(-c3ccccc3)cc(=O)oc2c1)NCc1cccs1`, for which the CPE inhibition is 0.675% (inactive).

As to `COc1cc(/C=C2/C(=O)NN(c3cccc(F)c3)C2=O)ccc1OC(=O)c1ccco1`, the CPE inhibition was 3.78% (inactive).

As to `Cc1ccc(CCNC(=O)CN(C)S(=O)(=O)c2cnc[nH]2)cc1`, the CPE inhibition result was “inactive”.

As for `N#Cc1ccc(NC(=O)CCc2nc3ccccc3s2)cc1`, the CPE inhibition entry is “inactive”.

Turning to `NC(=O)CC[C@H](NC(=O)OCc1ccccc1)C(=O)OCc1ccc(Cl)cc1`, the CPE inhibition was 0.15% (inactive).

On to `CCOc1ccc(N2C(=O)S/C(=C\c3cccn3C)C2=O)cc1`, for which the CPE inhibition result was “inactive”.

Take `Cc1ccc(S(=O)(=O)NNC(=S)NC(=O)c2ccc([N+](=O)[O-])cc2)cc1`: the CPE inhibition result was “inactive”.

For the compound `CC1=C(C(=O)Nc2ccc(F)c(F)c2)C(c2cccs2)NC(=S)N1` (stereo unspecified), the CPE inhibition was 0.675% (inactive).

In the case of `CC(C(=O)NCC1CCCCC1)N1CCN(S(=O)(=O)/C=C/c2ccccc2)CC1` (stereo unspecified), the CPE inhibition is 0.61% (inactive).

As to `CCCCCCn1nc(C(=O)Nc2nc3c(s2)CCCC3)c2ccccc2c1=O`, the CPE inhibition is 29% (active).

For `Cc1ccc(NC(=O)CSc2nc(N)c3c4c(sc3n2)CSC(C)(C)C4)cc1`, the CPE inhibition was 16.2% (active).

For the compound `CC(Sc1nc(N)c2c3c(sc2n1)CSC(C)(C)C3)C(=O)Nc1ccccc1` (stereo unspecified), the CPE inhibition was 6.62% (inactive).

With `O=C(NC(Cc1c[nH]c2ccccc12)C(=O)OCC(=O)c1cccc2ccccc12)c1cccs1` (stereo unspecified), the CPE inhibition entry was “inactive”.

As for `CCOC(=O)[C@H]1[C@H]2COc3ccc(Cl)cc3[C@@H]2N2C(=O)c3cc(F)c(F)cc3NC(=O)[C@@]12C`, the CPE inhibition is 18% (active).

Consider `COc1cccc(NC(=S)NCCN2CCOCC2)c1`, for which the CPE inhibition entry is “inactive”.

On to `COc1ccc(C(=O)NCC(=O)NCC(c2ccco2)N(C)C)cc1OC` (stereo unspecified), for which the CPE inhibition entry was “inactive”.

Regarding `Cc1ccc(NC(=O)C(OC(=O)c2ccc(F)cc2)c2ccccc2)cc1Cl` (stereo unspecified), the CPE inhibition is 1.61% (inactive).

As to `Cc1ccccc1N1CCN(C(=S)c2ccc([N+](=O)[O-])cc2)CC1`, the CPE inhibition result is “inactive”.

For the compound `S=C(c1ccc(-c2ccccc2Cl)o1)N1CCCCC1`, the CPE inhibition was 2.92% (inactive).

Take `CC(Sc1nnc(NC2CCCCC2)s1)C(=O)Nc1ccc2c(c1)C(=O)c1ccccc1C2=O` (stereo unspecified): the CPE inhibition was 11.9% (active).

Regarding `CCOC(=O)N(NC(=O)C(O)(c1ccccc1)c1ccccc1)c1ccccc1`, the CPE inhibition was 2.6% (inactive).

Regarding `CCOc1ccc(/C=N/OCC(=O)NC(c2ccccc2)c2ccccc2)cc1`, the CPE inhibition was 13.1% (active).

For `COc1ccccc1-c1nnc(NC(=O)C2=COCCO2)o1`, the CPE inhibition was 0.3% (inactive).

Regarding `Cc1nn(-c2ccccc2)c(C)c1/C=N/NC(=O)CSc1nnc(SCc2cccc3ccccc23)s1`, the CPE inhibition is 4.67% (inactive).

For the compound `CCc1nnc(N/N=C/c2cccs2)n1N`, the CPE inhibition is 2.18% (inactive).

Turning to `CCOc1ccc(C(=O)Nc2cccc(-c3nc4ccccc4[nH]3)c2C)cc1[N+](=O)[O-]`, the CPE inhibition was 1.88% (inactive).

`CCC1CCCCN1C(=O)c1cccc(S(=O)(=O)Nc2cc(C(F)(F)F)ccc2Cl)c1` (stereo unspecified): the CPE inhibition was 3.38% (inactive).

As to `O=C(O)CSC(=S)N1CCCCC1`, the CPE inhibition is 0.795% (inactive).

Take `CC12CCC(C(=O)N(c3cccc(Cl)c3)C1=O)C2(C)C` (stereo unspecified): the CPE inhibition entry is “inactive”.

On to `Cc1cc(C)c2[nH]c(=O)c(CN(Cc3cccs3)C(=S)NCC3CCCO3)cc2c1` (stereo unspecified), for which the CPE inhibition was 2.9% (inactive).

With `O=C(CSc1nnc(CNC(=O)C23CC4CC(CC(C4)C2)C3)n1-c1ccccc1)Nc1ccccc1`, the CPE inhibition was 1.45% (inactive).

In the case of `C/C(=N\Nc1ccc(Cl)c(Cl)c1)c1ccc(-n2ccnc2)cc1`, the CPE inhibition result was “inactive”.

Turning to `Cc1cc(-c2n[nH]c(=S)n2/N=C/c2cccc([N+](=O)[O-])c2)n[nH]1`, the CPE inhibition was 0.265% (inactive).

With `COCCNC(=S)N/N=C(\C)c1ccc2cc(OC)ccc2c1`, the CPE inhibition is 0.1% (inactive).

On to `COC(=O)[C@@]1(Cc2ccc(F)cc2)[C@H]2c3cc(C(=O)N(C)C)n(CCc4ccc(OC)c(Br)c4)c3C[C@H]2CN1C(=O)c1ccccc1`, for which the CPE inhibition is 21.7% (active).

In the case of `CCN(CC)c1ccc(C(=O)OCC(=O)Nc2sccc2C#N)cc1`, the CPE inhibition result was “inactive”.

Regarding `Cc1cccc(NC(=S)N2CCCCC2)c1`, the CPE inhibition was 0.28% (inactive).

For the compound `CC(=O)NS(=O)(=O)c1ccc(NC(=O)C2c3ccccc3Oc3ccccc32)cc1`, the CPE inhibition result was “inactive”.

`COC(=O)C1(CC2CC(c3ccncc3)=NO2)CCN(C(=O)OC(C)(C)C)CC1` (stereo unspecified): the CPE inhibition result is “inactive”.

`NS(=O)(=O)c1ccc(NC(=O)COC(=O)C2(c3ccc(F)cc3)CCCC2)cc1`: the CPE inhibition is 0.475% (inactive).

As for `COc1cc(/C=C2\SC(N)=NC2=O)ccc1OCC(=O)Nc1ccc(C)cc1`, the CPE inhibition is 1.51% (inactive).

In the case of `Cc1cc(C)nc(N/N=C/C=C/c2ccccc2)n1`, the CPE inhibition was 0.52% (inactive).

Turning to `CC[C@@]12C(=O)N(c3ccccc3)C(=O)N1[C@H](c1ccc(Br)cc1)[C@@H]1C(=O)N(C(C)(C)C)C(=O)[C@@H]12`, the CPE inhibition was 5.79% (inactive).

With `CCC(=O)NC(=S)Nc1ccc(NC(=O)COc2ccccc2)cc1`, the CPE inhibition entry is “inactive”.

Turning to `COc1ccc2c(c1)[C@H]1[C@H](CO2)[C@H](c2ccccc2)[C@]2(C)C(=O)Nc3cc(OC)c(OC)cc3C(=O)N12`, the CPE inhibition is 2% (inactive).

As to `Cc1ccccc1NC(=O)CSc1nc(N)c2c3c(sc2n1)CSC(C)(C)C3`, the CPE inhibition is 15.7% (active).

On to `COC(=O)Cc1ccc2sc(-c3ccccc3)nc2c1`, for which the CPE inhibition entry is “inactive”.

For `Cc1cc(O)c(C2=Nc3ccccc3SC(c3ccc(Cl)cc3)C2)c(=O)o1` (stereo unspecified), the CPE inhibition is 5.1% (inactive).

On to `Cc1cccc(-n2c(C)cc(/C=C3/C(=N)N4C(c5ccccc5)=CSC4=NC3=O)c2C)c1`, for which the CPE inhibition is 5.77% (inactive).

Regarding `Cn1c(=NC(=O)c2ccccc2[N+](=O)[O-])sc2cc(S(C)(=O)=O)ccc21`, the CPE inhibition was 2.59% (inactive).

Consider `Cc1ccc(NC(=O)CCC(=O)NNS(=O)(=O)c2ccccc2)cc1C`, for which the CPE inhibition result is “inactive”.

On to `COc1ccc2c(C)cc(Sc3nnnn3-c3ccccc3)nc2c1`, for which the CPE inhibition is 3.01% (inactive).

As to `COCCNC(=O)c1onc(CSc2cccc(OC)c2)c1C(=O)NCCOC`, the CPE inhibition is 0.425% (inactive).

With `CCOC(=O)[C@@H]1[C@H]2COc3ccc(Br)cc3[C@@H]2N2C(=O)N(c3ccc(OC)cc3)C(=O)[C@]12C`, the CPE inhibition was 1.7% (inactive).

With `Cc1ccc(NC(=O)CSC2=NCCN2)cc1`, the CPE inhibition is 0.905% (inactive).

For the compound `COc1ccc(NC(=O)c2cc3c(s2)CCC(C)C3)cc1S(=O)(=O)N1CCOCC1` (stereo unspecified), the CPE inhibition is 16.7% (active).

On to `COc1ccc(O)c(C(=O)c2cc(C(=O)NCCc3ccccc3)c(=O)n(CCc3ccccc3)c2)c1`, for which the CPE inhibition is 15.6% (active).

Take `O=C(C[n+]1cc(-c2ccc(Cl)c(Cl)c2)n2c1CCC2)N1c2ccccc2Sc2ccccc21`: the CPE inhibition is 15.1% (active).

In the case of `CCN1C(=O)[C@@H]2[C@@H](c3ccc(SC4CCCCC4)cc3)N3CCC[C@@]3(C(=O)OC)[C@@H]2C1=O`, the CPE inhibition was 0.855% (inactive).

Consider `Cc1c(Cl)cccc1Nc1nc(N)nc(CSc2nc3ccccc3s2)n1`, for which the CPE inhibition is 10.3% (active).

For the compound `O=C1NC(c2ccc(-c3ccccc3[N+](=O)[O-])o2)C(C(=O)c2ccc(Cl)cc2)C(O)(C(F)(F)F)N1` (stereo unspecified), the CPE inhibition was 30.5% (active).

`CCC1Nc2ncnc(N3CCN(c4ccccc4)CC3)c2N(Cc2ccc(Br)cc2)C1=O` (stereo unspecified): the CPE inhibition is 11.1% (active).

For `N=C(N)SCc1nc2ccccc2c(=O)n1-c1ccccc1`, the CPE inhibition result was “inactive”.

As for `CCNC(=S)Nc1cc(Cl)ccc1Oc1ccccc1`, the CPE inhibition is 1.55% (inactive).

Turning to `COc1ccc([C@H]2CC(=O)C=C(c3cc(C(F)(F)F)cc(C(F)(F)F)c3)C2)cc1`, the CPE inhibition entry was “inactive”.

As for `CCC1Nc2ncnc(N3CCOCC3)c2N(Cc2ccc(Cl)cc2)C1=O` (stereo unspecified), the CPE inhibition was 0.26% (inactive).

As to `O=C(c1cccs1)N1N=C(c2ccccc2)CC1c1ccc(O)cc1` (stereo unspecified), the CPE inhibition is 30.5% (active).
